The results in this text go back to PubChem BioAssay AID1529 (NMMLSC, 2009).

Hit rate of the full screen: of about 290,000 compounds, about 4,200 (1.4%) were called active. This excerpt belongs to a sample that is enriched for actives. Values without a mark were called inactive.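 The calls were made as follows: active = binding response more than 3 SD above or below the average of its plate-row segment, actives on both sides; inconclusive = wells at one plate position flagged as instrument error; inactive = the rest.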

For the experiment, the target named is Mitogen-activated protein kinase kinase kinase 3 (Homo sapiens) (UniProt Q99759). As to the kind of experiment: compounds raising or lowering MEK5 association with MEKK3 PB1 – biochemical, wildtype MEKK3, multiplex bead flow cytometry, Alexa488-MEK5, primary screen (AID 1529).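 Also: Alexa488 bead fluorescence after subtracting the streptavidin-only scavenger bead signal.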 Particulars: bead-based flow cytometry, Alexa488-MEK5 binding to MEKK3; at 10 µM; actives lie on both sides; 0 = blocked by unlabeled MEK5, 100 = vehicle.
Mitogen-activated protein kinase kinase kinase 3 (Homo sapiens), sequence (Q99759 whole entry, looked up): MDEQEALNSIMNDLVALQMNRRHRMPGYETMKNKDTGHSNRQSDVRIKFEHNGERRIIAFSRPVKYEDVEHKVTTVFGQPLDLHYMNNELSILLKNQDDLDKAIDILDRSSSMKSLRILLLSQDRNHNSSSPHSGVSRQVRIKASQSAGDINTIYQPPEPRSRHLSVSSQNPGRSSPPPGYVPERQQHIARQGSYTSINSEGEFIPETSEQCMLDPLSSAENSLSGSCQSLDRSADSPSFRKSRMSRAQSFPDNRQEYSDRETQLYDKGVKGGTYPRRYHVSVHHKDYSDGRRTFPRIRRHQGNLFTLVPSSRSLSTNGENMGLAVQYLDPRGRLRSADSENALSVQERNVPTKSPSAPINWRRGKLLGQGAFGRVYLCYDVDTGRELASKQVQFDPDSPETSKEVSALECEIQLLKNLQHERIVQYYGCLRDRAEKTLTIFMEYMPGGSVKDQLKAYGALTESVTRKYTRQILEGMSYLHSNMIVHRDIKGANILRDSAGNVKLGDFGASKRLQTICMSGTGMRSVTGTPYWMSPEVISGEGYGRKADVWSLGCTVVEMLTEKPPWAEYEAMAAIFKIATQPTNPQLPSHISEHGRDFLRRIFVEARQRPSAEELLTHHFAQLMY
`Cc1cc(C(=O)NCCCc2ccccc2)no1`: the binding response (% of control) was 99%.

On to `CN(c1ccc(C(=O)NCCC2=CCCCC2)cc1)S(C)(=O)=O`, for which the binding response (% of control) was 100%. `CC1Cc2ccccc2N1C1=CC(=O)CC(C)(C)C1` (stereo not given): the binding response (% of control) was 100%. Regarding `CC1=NN(C(=O)CCc2ccccc2O)C(O)(C(F)(F)F)C1` (stereo not given), the binding response (% of control) was 90%. The result for `Cc1ccccc1OCC(=O)Nc1ccc(N2CCN(C(=O)C(C)C)CC2)c(Cl)c1` reads 122% (active). Regarding `CCO[C@H]1OC(C(=O)N2CCOCC2)=C[C@@H](c2ccc3c(c2)OCO3)[C@@H]1CCCO`, the binding response (% of control) was 81% [inhibitor] (active). The result for `CCC(=O)Nc1nnc(S(=O)(=O)N2CCCc3ccccc32)s1` reads 98%. In the case of `CCOC(=O)c1cc2c(ccn2C)n1CC(=O)N1CCC(C)CC1`, the binding response (% of control) was 111%. The result for `COc1ccc(NCCc2ccccn2)cc1` reads 108%; that for `O=C(CSc1ccc(-c2ccc(F)cc2)nn1)Nc1ccc2c(c1)OCCO2`, 133% (active). The result for `Cc1cc(=O)[nH]c(SCc2cc(Cl)ccc2OC(F)F)n1` reads 103%. With `Cc1cc(OCCOc2cccc3cccnc23)c(C)cc1Cl` the figure was 101%. `COCC(C)NC(=O)COc1nncc2ccccc12` (stereo not given): the binding response (% of control) is 39% [inhibitor] (active).

As to `CCCNC(=O)CCn1nc(-c2ccccc2)c2ccccc2c1=O`, the binding response (% of control) is 94%.

Turning to `O=C(OCc1cc(Cl)ccc1OC(F)F)c1cccnc1`, the binding response (% of control) was 146% (active). The result for `COc1ccc(OCCCCN2CCC(C)CC2)cc1` reads 108%; that for `CCO[C@@H]1OC(C(=O)N2CCOCC2)=C[C@H](C)[C@H]1CCCO`, 99%; that for `Cc1ccccc1-c1ccc(Nc2ccc(C(=O)N3CCOCC3)cc2)nn1`, 79% [inhibitor] (active). With `Cc1[nH]c2ccccc2c1C(=O)COC(=O)c1c(-c2ccccc2)noc1C`, the binding response (% of control) is 108%. Take `COc1ccc(CNC(=O)C2CCN(S(=O)(=O)N3CCOCC3)CC2)cc1`: the binding response (% of control) is 104%. The result for `c1ccc(-c2cnc(CN3CCN(c4ccccc4)CC3)o2)cc1` reads 101%; that for `CCCc1nnc(NC(=O)CCC(=O)NC2CC2)s1`, 96%. With `O=C(Nc1cccc(-c2nc3ccccc3[nH]2)c1)c1ccc(C(=O)Nc2cccc(-c3nc4ccccc4[nH]3)c2)cc1` the figure was 63% [inhibitor] (active); with `COc1cc2c(cc1OC)C(c1ccncc1)CC(=O)N2` (stereo not given), 109%; with `O=C(CCN1C(=O)[C@@H]2Cc3ccccc3CN2C1=O)NCCc1ccccc1`, 99%. In the case of `C/C(=N\NC(=O)Cc1ccc(F)cc1)c1ccc(F)cc1`, the binding response (% of control) was 98%. Turning to `CCCCc1nnc(NC(=O)CSc2nc(C)cc(=O)[nH]2)s1`, the binding response (% of control) was 98%. Regarding `O=C(O)C1=NN(c2c(F)c(F)cc(F)c2F)C(=O)CC1`, the binding response (% of control) was 95%. Turning to `Cn1c(=O)c2c(nc(N/N=C/c3cccs3)n2Cc2ccc(Br)cc2)n(C)c1=O`, the binding response (% of control) was 131% (active). For `COc1ccc(CNc2nc3c(c(=O)[nH]c(=O)n3C)n2Cc2ccccc2)cc1`, the binding response (% of control) is 104%. For `O=C1C=CC(=O)N1c1ccc(N2CCCCC2)cc1`, the binding response (% of control) is 49% [inhibitor] (active). The result for `CCNc1ccc(C(=O)OCC(=O)N2c3ccccc3NC(=O)C2(C)C)cc1[N+](=O)[O-]` reads 99%; that for `COc1cccc(NC(=O)CN(C)C(=O)Cc2ccc(Cl)cc2Cl)c1`, 106%; that for `COc1ccc(Cc2nc3ccc(C(=O)N4CCC(N(C)C)C4)cc3o2)cc1` (stereo not given), 97%. The result for `CCOC(=O)c1ccc(NC(=S)Nc2cc(C)cc(C)n2)cc1` reads 77%; that for `COc1ccccc1CC(=O)Nc1ccc([N+](=O)[O-])cc1OC`, 139% (active). The result for `O=S(=O)(Nc1ccccc1Br)c1cccs1` reads 100%. In the case of `COc1ccc(C(=O)CCc2ccccc2O)c(OC)c1`, the binding response (% of control) was 97%. On to `CCn1cc(S(=O)(=O)c2cccc(C)c2)c(=O)c2cc(F)c(N3CCN(C)CC3)cc21`, for which the binding response (% of control) is 101%. For `O=c1c2ccccc2c(-c2ccc(Br)cc2)nn1Cc1ccccc1`, the binding response (% of control) was 109%. The result for `CCC(C)(C)NC(=O)C1c2ccccc2Oc2ccccc21` reads 99%; that for `Cc1c(Cl)cccc1NC(=O)[C@@]1(CC(=O)O)CC(/C=C/c2ccccc2)=NO1`, 96%.

For `CC(=O)C(C)n1cnc2scc(-c3ccc(C)cc3)c2c1=O` (stereo not given), the binding response (% of control) was 98%. In the case of `CCn1c(=O)c2cc(C(=O)Nc3cccc(C(C)=O)c3)sc2c2ccccc21`, the binding response (% of control) is 106%. With `CCOc1ccccc1C1C(C(=O)OC)=CN(C)C=C1C(=O)OC` the figure was 102%; with `O=C(Nc1ccc(S(=O)(=O)N2CCCCCC2)cc1)c1c(F)cccc1F`, 101%; with `CCn1c(NCCc2ccc(OC)c(OC)c2)nc2c1c(=O)n(C)c(=O)n2C`, 103%. The result for `O=[N+]([O-])c1ccccc1NCc1ccccc1Cl` reads 66%; that for `CCNC(=O)CSc1nc(-c2ccccc2)cs1`, 132% (active). The result for `CCCN1CCn2c3c(c4cc(Br)ccc42)CCCC31` (stereo not given) reads 96%; that for `CC(C)(C)NC(=O)c1cc(NC(=O)c2ccco2)cc(NC(=O)c2ccco2)c1`, 101%; that for `COc1ccc(CCNC(=O)CSCc2ccc(Br)cc2)cc1OC`, 104%.

Consider `C=CCN1C(=NC(=O)COc2ccccc2)SC2CS(=O)(=O)CC21` (stereo not given), for which the binding response (% of control) was 102%.

Take `Cc1nc2nc3c(cn2n1)C(=O)CC(c1ccccc1)C3` (stereo not given): the binding response (% of control) was 95%. The result for `Cc1cccnc1NC(=O)Cn1c(=O)oc2ccccc21` reads 103%; that for `COc1ccccc1C(=O)N/C(=C/c1ccco1)C(=O)Nc1ccc(C(=O)O)cc1`, 102%. With `COCc1cc(C)nc2sc(C(=O)NC3CCCCC3)c(N)c12` the figure was 101%; with `CC(NC(=O)c1cc2cc(Cl)ccc2oc1=N)c1ccccc1` (stereo not given), 100%. The result for `Cc1cc(Cl)ccc1OCc1nc(-c2ccncc2)no1` reads 73% [inhibitor] (active); that for `O=C(/C=C/c1ccco1)NC(=S)Nc1ccccc1Br`, 102%.

Regarding `Cc1ccnc(N2CCCC(C(=O)NC3CC3)C2)n1` (stereo not given), the binding response (% of control) was 100%. Turning to `CCOC(=O)c1cc2occc2n1CC(=O)N1CCN(C(=O)c2ccco2)CC1`, the binding response (% of control) is 0% [inhibitor] (active). With `COc1ccc(/C=C/c2c(-c3cccc(C)c3)oc3ccc(-c4ccc5c(c4)OCO5)cc23)cc1` the figure was 94%. Consider `CCOC(=O)N1CCN(C(=O)c2n[nH]c(=O)c3ccccc23)CC1`, for which the binding response (% of control) is 100%.

Regarding `O=C(NCc1cccc(Cl)c1)C1CCN(c2nnc(N3CCCC3=O)s2)CC1`, the binding response (% of control) was 96%. Take `O=C(NCc1ccccc1)c1onc(CSc2ccncc2)c1C(=O)NCc1ccccc1`: the binding response (% of control) is 106%. On to `COc1ccccc1CNC(=O)C1CCN(C(=O)[C@@H]2Cc3ccccc3CN2)CC1`, for which the binding response (% of control) is 101%. As for `Cn1c2ccccc2c(=O)c2c(=O)n(Cc3ccco3)c(COc3ccccc3)nc21`, the binding response (% of control) is 130% (active).

As for `O=C(Oc1ccc(Br)cc1)c1cccnc1`, the binding response (% of control) was 101%.

For `CC(=O)C1=C(O)C(=O)N(c2ccc(Br)cc2)C1c1ccc([N+](=O)[O-])cc1` (stereo not given), the binding response (% of control) was 98%. The result for `O=C(Cc1ccccc1)Nc1cccc(NC(=O)c2ccccc2)c1` reads 98%; that for `O=C(O)CSc1nnc(-c2ccc3c(c2)OCO3)n1-c1ccccc1`, 103%; that for `N#C/C(=C\c1ccccc1C(F)(F)F)C(=O)Nc1ccccc1F`, 97%. The result for `C[N+](C)(C)CCNC(=O)c1c(O)c2c([nH]c1=O)CCCC2` reads 78% [inhibitor] (active).

For `C=CCOC(=O)C1=C[C@H](c2ccc(Br)cc2)C[C@H](OCCCCO)O1`, the binding response (% of control) is 99%. The result for `C/C(CC(=O)NC(C)(C)C)=N\NC(=O)c1ccco1` reads 140% (active). The result for `FC(F)Oc1ccc(NC(=S)NCc2ccco2)cc1Cl` reads 99%; that for `CC(C)(C)NC(=O)Cn1cnc2cc([N+](=O)[O-])ccc2c1=O`, 95%.

In the case of `Cc1cccn2c(=O)c(/C=C3\SC(=S)N(CC(C)C)C3=O)c(NCCCOC(C)C)nc12`, the binding response (% of control) is 66%. Consider `COc1ccc(-n2cc(-c3ccccc3)c3c(=S)nc[nH]c32)cc1`, for which the binding response (% of control) is 101%. As to `Cc1cc(=O)oc2cc(OC(C)C(=O)NCCc3ccc(S(N)(=O)=O)cc3)ccc12` (stereo not given), the binding response (% of control) is 100%.

In the case of `Cc1onc(-c2ccccc2Cl)c1C(=O)NCCn1ccc2ccccc21`, the binding response (% of control) was 98%. Take `COc1cccc(NC(=O)CCc2nnc3ccc(N4CCC(C)CC4)nn23)c1`: the binding response (% of control) is 98%. With `COc1ccc(S(=O)(=O)Nc2ccc3oc(C)c(C(C)=O)c3c2)cc1` the figure was 122% (active); with `COc1ccccc1CNC(=O)c1ccc(N(C)S(=O)(=O)c2ccc(C)cc2)cc1`, 96%; with `COc1ccccc1C(=O)Nn1c(-c2cccs2)nc2ccccc2c1=O`, 111%. On to `O=C(CN1CCN(Cc2ccccc2)CC1)Nc1ccc(F)c(F)c1`, for which the binding response (% of control) is 104%. As for `COc1ccccc1Nc1ncc(C(C)=O)c(C)n1`, the binding response (% of control) was 104%.

For `CCOc1ccccc1NC(=S)N1CCN(c2cccc(C)c2C)CC1`, the binding response (% of control) was 102%. On to `Cc1c(S(=O)(=O)NC(C)c2ccccc2)c(=O)n(C)c(=O)n1C` (stereo not given), for which the binding response (% of control) is 101%. As to `C#CCOCCOCCOCCNc1nc(N2CCN(C(=O)C([C@@H](C)CC)n3cc(C(N)COC(=O)C(F)(F)F)nn3)CC2)nc(N2CCN(C(=O)[C@H](CCCCN)n3cc(C(N)CC(C)C)nn3)CC2)n1` (stereo not given in full), the binding response (% of control) was 120%. Take `Cc1no[n+]([O-])c1COc1ccccc1/C=C1\NC(=S)NC1=O`: the binding response (% of control) was 126% (active). With `COc1ccc2c(c1)C(=C(C#N)C#N)C(=O)N2CCc1ccccc1` the figure was 96%. As to `O=C(CCS(=O)(=O)c1ccc(Br)cc1)NCCc1ccc(Cl)cc1`, the binding response (% of control) is 105%. With `COc1cc(NC(=O)C2CCN(c3cnccn3)CC2)cc(OC)c1`, the binding response (% of control) was 102%.
